# NS1 inh = inhibitors of influenza NS1 protein function. Potency, µM (highest dose often 46.1 µM). actives 0.4% (n = 270,000); calls by dose curve; also: actives are rising curves; nearly all actives have a fitted effect of over 50% in size
#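 OD600 was taken as the measure of yeast growth restored by compound in an NS1-expressing S. cerevisiae strain. Cells had been washed out of glucose medium and diluted 1:100 into galactose -URA medium, pH 6.0.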
# Pf growth 96h = P. falciparum growth inhibition at 96 hours; Potency, µM (top dose mostly 28.7 µM), usual class: inhibitors; P. falciparum luciferase reporter growth, 96 h; AID 504834; actives 6.9% (n = 320,000)
#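 P. falciparum expressing integrated firefly luciferase grown in erythrocytes (2% hematocrit, 0.05% parasitemia final) with compounds for 96 hours at 37 C, 5% CO2. Growth inhibition read as loss of luminescence after adding luciferase detection reagent.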
# SARS PLpro yeast = inhibitors of SARS-CoV papain-like protease in yeast | Potency, µM (series often up to 32.9 µM), actives largely listed as activators | AID 485353 | actives 0.19% (n = 330,000) | S. cerevisiae expressing SARS-CoV PLpro, growth rescue; calls by dose curve; also: nearly all actives have a fitted effect of over 55% in size
# Pf growth 48h = P. falciparum growth inhibition at 48 hours (one generation). P. falciparum luciferase growth in erythrocytes, 48 h. Potency, µM (top dose mostly 28.7 µM), actives largely listed as inhibitors. actives 5.9% (n = 310,000). AID 504832
#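 In quantitative HTS format, infected erythrocytes bearing luciferase-reporter parasites were treated for a single generation at 37 C. Luminescence after adding detection reagent served as the growth measure.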
# RE007 growth inh = less growth of the S. pombe RE007 Vpr strain. Potency, µM (series often up to 92.2 µM), most hits filed as inhibitors. actives 0.21% (n = 360,000). S. pombe RE007 Vpr strain, BacTiter-Glo ATP luminescence, 24 h. AID 651644; active = well fitted falling curve with a large enough effect; inconclusive = small, poorly fitted or top-dose-only effect; inactive = no such curve, though single readings can be large or run the other way; also: nearly all actives have a fitted effect of over 50% in size
#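 Fission yeast RE007 carrying one integrated HIV-1 vpr copy, seeded at OD 0.01 in PMG+AL medium with 23 nL pinned compound. Grown 24 h at 30 degrees; viability read by BacTiter-Glo luminescence after 5 min.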
# Hits are given with their value; i = inactive; ? = inconclusive; nt = no result given; [ ] = another dose, or the depositor's remark. Shown are actives, neighbours in structure and some others; about 9.5% of the full set was active somewhere. Unless noted, calls follow the shape of the dose curve; as a rule, active = well fitted inhibition curve with a large enough effect; inconclusive = small, poorly fitted or top-dose-only effect, or another doubt; inactive = no such curve, though single readings can be large or run the other way.
SMILES,NS1 inh,Pf growth 96h,SARS PLpro yeast,Pf growth 48h,RE007 growth inh
CCN(C(=O)CCS(=O)(=O)c1ccc2c(c1)oc(=O)n2C)c1ccc(OC)cc1,i,10µM,i,i,i
Cc1cccc(OCCCSc2nc3ccccc3[nH]2)c1,i,i,i,i,45µM
CCCCn1c(N)c(N(CC(C)C)C(=O)C2CCN(S(=O)(=O)c3ccccc3)CC2)c(=O)[nH]c1=O,nt,?,i,?,i
Cc1ccc(C)c(NC(=S)NC2CC3CCC(C2)N3Cc2ccco2)c1 (configuration not stated),?,12µM,i,?,i
O=C(N/N=C/c1ccccn1)c1cc([N+](=O)[O-])cc([N+](=O)[O-])c1,nt,i,i,?,i
O=C(CN1CCN(C(=O)c2ccc(-c3nc4ccccc4s3)o2)CC1)Nc1ccccc1Cl,nt,?,i,?,i
COCCNC(=O)C1(C)CCN(C(=O)c2ccc3sccc3c2)C1 (configuration not stated),nt,nt,nt,nt,i
COc1ccc(CNC(=O)CCS(=O)(=O)c2ccc3c(c2)oc(=O)n3C)cc1,i,8.3µM,i,i,i
O=C(NC1CCCCC1)N1CCCCCC1,i,i,i,i,i
Cc1ccccc1OCCn1cc(/C(N)=N/O)c2ccccc21,i,9.3µM,i,nt,i
COc1ccc(-n2nc(C(=O)NCC(=O)N3CCCC3)c3ccccc3c2=O)cc1Cl,i,?,i,i,i
O=C(CCCN1C(=O)c2ccccc2C1=O)NCCCN1CCOCC1,i,nt,i,i,i
COc1ccc(C2=NS(=O)(=O)N(C)C(C(=O)Nc3ccc(C(C)=O)cc3)=C2)cc1OC,i,i,i,i,i
CCC1=Nc2cc(C(=O)NCc3ccco3)ccc2Sc2ccc(C)cc21,i,i,i,1.31µM,i
Cc1ccccc1-c1nc(CN(C)C(C)c2ccon2)c(C)o1 (configuration not stated),i,2.3µM,i,i,i
CCOC(=O)Oc1c(OC)cc(C(=O)O[C@H]2C[C@H]3CN4CCc5c([nH]c6cc(OC)ccc56)[C@@H]4C[C@H]3[C@@H](C(=O)OC)[C@@H]2OC)cc1OC,nt,1.3µM,nt,1.6µM,nt
S=C1NCCc2ccccc2C1c1ccccc1 (configuration not stated),i,?,i,8.3µM,i
CC(C)CN(C(=O)CN1CCN(c2ccc(F)cc2)CC1)c1c(N)n(CC(C)C)c(=O)[nH]c1=O,i,i,i,i,i
O=C(NCc1cccnc1)c1cn(-c2ccccc2)nc1-c1ccccc1,nt,i,i,i,i
O=C1c2cccc3c2[C@@H](CCC3)CN1[C@@H]1CN2CCC1CC2,nt,i,nt,12µM,nt
CCCCN(CC)C(=O)c1oc2ccc(S(=O)(=O)N3CCCC3)cc2c1C,i,13µM,i,?,i
Cc1cc(Nc2cc(Cl)cc(Cl)c2)nc(N)n1,i,2.3µM,i,1.9µM,i
O=C(Cn1nc(CNc2ccc(Br)cc2)[n+]2c1CCCCC2)c1ccc([N+](=O)[O-])cc1,i,?,i,2.08µM,i
CCc1ccc(Nc2n[n+](-c3ccccc3)c(-c3ccc(OCc4ccccc4)cc3)s2)cc1,i,2.94µM,i,?,i
Cc1cc(Nc2ccc(F)cc2)nc(N)n1,i,9.3µM,i,?,i
SMILES,NS1 inh,Pf growth 96h,SARS PLpro yeast,Pf growth 48h,RE007 growth inh
Cc1nn(Cc2c(Cl)cccc2Cl)c(Cl)c1/C=N/NC(=O)c1cccnc1,i,?,i,?,i
Cc1ccc(C(Sc2ccccc2)C(Cn2cncn2)C(=O)c2ccccc2)cc1 (configuration not stated),i,9.28µM,i,nt,i
CCOC(=O)c1cc2c(=O)n3ccccc3nc2n(CCOC)c1=NC(=O)c1c(-c2c(F)cccc2Cl)noc1C,nt,5.86µM,i,?,i
Cc1cc(C)c2c(N)c3cccc(C)c3nc2n1,i,6.6µM,?,4.1µM,i
CCCCN(C(=O)C1CC(=O)N(c2ccc(CC)cc2)C1)c1c(N)n(CCC)c(=O)[nH]c1=O (configuration not stated),nt,i,i,i,i
N[C@H](Cc1c[nH]c2ccccc12)C(=O)O,nt,1.5µM,nt,i,nt
COc1cccc(CNC(=O)[C@@H]2CCCN2C(=O)[C@H]2CCCCN2C(=O)c2ccc(Cl)cc2)c1,nt,nt,nt,nt,i
O=C(CN1CCN(c2ccccn2)CC1)N1CC(O)CO1 (configuration not stated),i,i,i,i,i
CC1(C)CC(=O)C=C(C(=O)N2CCCC(C(=O)c3cccc(C(F)(F)F)c3)C2)O1 (configuration not stated),i,?,i,i,i
O=C(CCN1C(=O)/C(=C\C=C\c2ccccc2)SC1=S)Nc1cccc(C(=O)O)c1,i,?,i,i,i
COc1cc(C(=O)N2CCN(c3ccccc3)CC2)c([N+](=O)[O-])cc1OC,i,?,i,i,i
c1ccc(Oc2nc(-c3ccccn3)nc3ccccc23)cc1,i,1.31µM,i,1.65µM,i
COc1ccccc1N(CC(O)CN(c1ccccc1)S(C)(=O)=O)S(=O)(=O)c1ccccc1 (configuration not stated),i,i,i,?,i
CCOc1ccccc1NC(=O)Cn1c(-c2ccc(Cl)cc2)noc1=O,i,4.1µM,i,1.7µM,i
CC(=O)Nc1ccc(S(=O)(=O)c2c(N)n(CCN3CCOCC3)c3nc4ccccc4nc23)cc1,i,i,i,?,i
c1ccc(COc2ccc(-c3sc(Nc4ccccc4)n[n+]3-c3ccccc3)cc2)cc1,i,?,i,?,nt
CCc1nc(NC(=O)c2sc(C)nc2C)sc1C(=O)OC,i,?,i,i,i
O=C(NCCCN=C1NS(=O)(=O)c2ccccc21)c1ccc(Cl)cc1,i,?,i,i,i
CC1Cc2cc(S(=O)(=O)N3CCN(c4cccc(Cl)c4)CC3)ccc2N1C(=O)C1CC1 (configuration not stated),i,?,i,?,i
Cc1sc(NC(=O)c2ccccc2)c(C(=O)c2ccccc2)c1C,i,12µM,i,i,i
Cc1c(C(=O)Nc2ccc(Oc3ccccc3)cc2)sc2nc3n(c(=O)c12)CCC3,i,17µM,i,12µM,i
COc1ccc(C(=O)NCCCn2ccnc2)cc1,i,i,i,i,i
O=C(NC1CCN(Cc2ccc(Cl)cc2)CC1)c1cn(-c2ccccc2)nc1-c1cccnc1,nt,?,i,1.9µM,i
O=C(Cn1nc(CNc2ccc(Cl)cc2)[n+]2c1CCCCC2)c1ccc(Br)cc1,i,?,i,0.928µM,i
Cc1ccc(C(=O)Nc2sc(C)c(C)c2C(=O)c2ccccc2)cc1,i,i,i,i,i
CCCCCC(=O)O[C@]1(C(C)=O)CC[C@H]2[C@@H]3CCC4=CC(=O)CC[C@]4(C)[C@H]3CC[C@@]21C,i,0.83µM,i,1µM,i[18.4 µM]
CC1CC(C)CN(CCCNS(=O)(=O)c2ccc3c(c2)oc(=O)n3C)C1 (configuration not stated),i,10µM,i,i,i
Oc1ccc(-c2csc(Nc3ncccn3)n2)cc1,i,4.1µM,i,i,i
CCC1=Nc2cc(C(=O)N3CCC4(CC3)OCCO4)ccc2Sc2ccc(C)cc21,i,i,i,10.4µM,i
Cc1ccc(/C=C/C(=O)c2ccccc2O)cc1,i,i,i,i,i

# Source: PubChem BioAssay
